This is an account of results in PubChem BioAssay (EPA / NIEHS).

Results filed as inconclusive are left out. The source made the active and inactive calls. Rule for the calls: active = hit-call score of the fitted dose curve at least 0.9, where 1 is the maximum; inconclusive = response in the unintended direction; inactive = score below 0.9.

Usually AC50 stands for the concentration at which the activity in the assay is half-maximal.

The nature of the first test: ArunA_NOG_NeuriteLength: ArunA Biomedical's Neurite Outgrowth (NOG) Assay for Neurite Length (AID 2283757). In a few lines: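 Differentiated human H9-derived neurons were exposed for 48 h from seeding, then stained with Hoechst and βIII-tubulin. Automated high-content imaging gave total neurite length per valid neuron, counting processes >10 um. Loss of signal was scored versus DMSO.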
Consider `CCCCC(CC)COP(=O)(OCC(CC)CCCC)OCC(CC)CCCC` (stereo not drawn), for which the outcome was inactive.

`COC(=O)[C@H]1[C@H]2C[C@@H]3c4[nH]c5cc(OC)ccc5c4CCN3C[C@H]2C[C@@H](OC(=O)c2cc(OC)c(OC)c(OC)c2)[C@@H]1OC`: the molecule was classed as inactive.

Regarding `Nc1nc(Cl)nc2c1ncn2[C@H]1C[C@H](O)[C@@H](CO)O1`, the AC50 is 1.74 µM (active).

In the case of `Cc1ccc(-c2cc(C(F)(F)F)nn2-c2ccc(S(N)(=O)=O)cc2)cc1`, the AC50 was 12.9 µM (active).

A further test in a line: ArunA_NOG_NeuritesPerNeuron: ArunA Biomedical's Neurite Outgrowth (NOG) Assay for Neurites Per Neuron (AID 2283758). The procedure, abridged: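 Differentiated human H9-derived neurons exposed to chemicals for 48 h from seeding, then stained with Hoechst and βIII-tubulin/DyLight 488. Automated imaging counted neurites (processes >10 um) per valid neuron; loss of signal versus DMSO scored.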
On to `CCCCC(CC)COP(=O)(OCC(CC)CCCC)OCC(CC)CCCC` (stereo not drawn), for which the call was inactive.

On to `COC(=O)[C@H]1[C@H]2C[C@@H]3c4[nH]c5cc(OC)ccc5c4CCN3C[C@H]2C[C@@H](OC(=O)c2cc(OC)c(OC)c(OC)c2)[C@@H]1OC`, for which the outcome was inactive.

For `Nc1nc(Cl)nc2c1ncn2[C@H]1C[C@H](O)[C@@H](CO)O1`, the concentration at half-maximal activity (AC50) was 1.58 µM (active).

Take `Cc1ccc(-c2cc(C(F)(F)F)nn2-c2ccc(S(N)(=O)=O)cc2)cc1`: the AC50 is 13.9 µM (active).
